Results as given in PubChem BioAssay AID463173 (ICCB-Longwood Screening Facility, Harvard Medical School, 2010).
The whole screen tested about 52,000 compounds, of which about 1,700 (3.3%) were called active. This excerpt belongs to a sample that is enriched for actives. Values without a mark were called inactive. No stated cut-off is given here; in the data, active means survival mostly below about 52% (no sharp cut-off); inactive means mostly above about 56%.

Test system: Wild type
Assay: S. aureus survival, RN4220 and DeltatarO strains – OD600, teichoic acid synthesis inhibitors, primary screen (AID 463173)
Conditions: S. aureus RN4220 wild type/DeltatarO growth, OD600, 18 h, stronger effect = lower value, screened at 18.75 µg/mL (by protocol)

| Structure (SMILES) | survival |
| --- | --- |
| O=S(=O)(c1ccccc1)c1nc(-c2cccs2)oc1N1CCCCC1 | 123% |
| COC(=O)c1ccccc1NC(=O)CCc1c(C)nc2c(c(C)nn2-c2ccccc2)c1C | 117% |
| Cc1ccc(Cl)cc1N1CCN(C(c2ccc(F)cc2)c2nnc(-c3ccccc3)o2)CC1 (centres undefined) | 50% |
| CC1=C(C(=O)OC2CCCC2)C(c2c(F)cccc2Cl)CC(=O)N1 (centres undefined) | 87% |
| CCCCN(C)CCCNC(=O)c1cc(-c2cccnc2)nc2ccccc12 | 77% |
| Cc1ccccc1NC(=O)CSc1nc(-c2ccc(F)cc2)nc2c1Cc1ccccc1O2 | 77% |
| CCOc1ccc(NC(=O)N(Cc2c[nH]c3ccccc23)C2CCCCCC2)cc1 | 83% |
| COc1ccc(NC(=O)Cn2cc(S(=O)(=O)c3ccccc3)c(=O)c3cc4c(cc32)OCO4)cc1 | 79% |
| O=C(CSc1nc(-c2ccco2)nc2cc(=O)[nH]n12)Nc1ccc(F)cc1 | 65% |
| C=C(C)CSc1nc2sc3c(c2c(=O)n1CCCC)CCCC3 | 0% (active) |
| COc1cc(OC)c(NC(=O)Nc2cccc(OCc3cc(=O)n4ccccc4n3)c2)cc1Cl | 87% |
| CCOCCc1nn2c(=O)cc(COC(=O)c3ccco3)nc2s1 | 85% |
| CCOC(=O)c1cc(S(=O)(=O)Nc2cc(OC)ccc2OC)[nH]n1 | 123% |
| O=C(Nc1ccccc1Cl)c1sc2cccc(Cl)c2c1Cl | 72% |
| COCCn1c(CNC(=O)c2cccc(N(C)C)c2)nc2cccnc21 | 65% |
| CCCSc1nc2sc3c(c2c(=O)n1-c1ccccc1)CCC(C)C3 (centres undefined) | 1% (active) |
| CSc1ccc(CCNC(=O)c2cc(C)nc3c2c(C)nn3-c2ccccc2)cc1 | 124% |
| COc1ccc(NC(=O)Cn2cc(S(=O)(=O)N3CCN(c4ccccc4F)CC3)c3ccccc3c2=O)cc1Cl | 100% |
| CCN(C(=O)CSc1nc2ccccc2nc1Cc1cccc(OC)c1)c1cccc(C)c1 | -2% (active) |
| Cc1ccc(-n2nc(C)c(C(=O)NCCCN3CCN(c4ccc(F)cc4)CC3)c2-n2cccc2)cc1 | 101% |
| O=C1CC(c2nc3ccccc3n2CCCOc2ccccc2)CN1c1ccc(F)cc1 (centres undefined) | 107% |
| CCCCOc1ccc(Cn2c(=O)sc3ccccc32)cc1OC | -5% (active) |
| Cc1nc2nc(SCC(=O)NCCc3ccc(Cl)cc3)nn2c(C)c1Cc1c(F)cccc1Cl | -2% (active) |
| COc1ccc(-c2cc(C(=O)Oc3ccc(Cl)cc3)c3ccccc3n2)cc1 | 60% |

| Structure (SMILES) | survival |
| --- | --- |
| CCc1ccc(-n2c(N3CCN(c4cccc(C)c4C)CC3)nc3ccccc3c2=O)cc1 | 81% |
| Fc1ccc(F)c(Nc2c3c(nc4ccc(Cl)cc24)CCC3)c1 | -1% (active) |
| CCOc1ccc(NC(=O)c2cc3c(s2)-c2ccccc2OC3)cc1 | 100% |
| COc1ccc2c(CNCc3cccs3)c(C(=O)O)n(Cc3ccccc3)c2c1 | 84% |
| CCOC(=O)C1CCN(c2c(C(=O)c3ccc(OC)cc3)cnc3ccccc23)CC1 | 125% |
| CCOC(=O)CNC(=O)c1cc2c(=O)oc3ccccc3c2s1 | 146% |
| COc1ccc(S(=O)(=O)N(C)Cc2nc(-c3cccc(C)c3)no2)cc1 | 74% |
| O=C(NCc1ccccc1Cl)c1ccc(CSCc2cccc(F)c2)o1 | -1% (active) |
| CCC(C)NC(=O)c1cccc(NC(=O)c2nsc3ccccc23)c1 (centres undefined) | 76% |
| CCOc1ccc(NC(=O)c2oc3ccccc3c2NC(=O)C2CCCCC2)cc1 | 84% |
| CCCc1cc(=O)[nH]c(SCc2nc(-c3ccccc3)no2)n1 | -2% (active) |
| Cc1ccc(-c2nnn(CC(=O)N(CC(=O)NCCC(C)C)c3ccc(F)cc3)n2)cc1 | 84% |
| Cc1ccc2oc(-c3ccc(C)c(NC(=O)C(C)(C)Oc4ccc(Cl)cc4)c3)nc2c1 | 43% |
| COc1ccc(Cl)cc1NC(=O)CSc1nc2ccccc2nc1N1CCCCC1 | -9% (active) |
| CCN(CC)C(=O)Cn1cc(/C=C(\C#N)C(N)=O)c2ccccc21 | 124% |
| CC1=C(C#N)c2nc(N)c(C#N)c(C)c2/C1=C\c1cccnc1 | 83% |
| Cc1ccc(NC(=O)N2CCN(c3cc(-c4noc(C)n4)ccc3C)CC2)c(C)c1 | 72% |
| CC(C)CS(=O)(=O)c1oc(-c2ccc(F)cc2)nc1S(=O)(=O)c1ccccc1 | 3% (active) |
| Cc1ccc(Cn2c(CO)cnc2SCC(=O)Nc2ccc(C)c(Cl)c2)cc1 | -6% (active) |
| CS(=O)(=O)n1c(=O)sc2ccccc21 | 121% |
| COc1cccc(C2CC(=O)Nc3c2c(=O)n(C)c2nc4ccccc4n32)c1OC (centres undefined) | 67% |
| Fc1ccc(Nc2ncnc3onc(-c4ccc(Cl)cc4)c23)cc1Cl | 71% |
| O=C(NCc1ccncc1)C1CCN(C(=O)c2cccc(Cl)c2)CC1 | 111% |
| CCOC(=O)c1cnc2c(ccc3ccccc32)c1Nc1ccc(Cl)cc1 | 30% |

| Structure (SMILES) | survival |
| --- | --- |
| COC(=O)c1sccc1S(=O)(=O)N(CC(=O)Nc1cc(C)ccc1C)c1ccc(C)c(C)c1 | 78% |
| Cc1ccc2oc(=O)c(-c3nc(-c4cccs4)no3)cc2c1 | 94% |
| Cc1cccc(NC(=O)c2sc3nc4c(cc3c2N)CCCCCC4)c1C | 121% |
| CNC(=O)c1c(NC(=O)c2ccc(S(=O)(=O)N3CCCCC3)cc2)sc2c1CCC2 | -2% (active) |
| CCn1c(N2CCN(C(=O)Nc3ccc(Cl)c(C(F)(F)F)c3)CC2)nc2ccccc21 | 0% (active) |
| COC(=O)c1c(NC(=O)COc2cc(C)ccc2C(C)C)sc2c1CCC(C)C2 (centres undefined) | 66% |
| Cc1cc(NC(=O)c2ccc(Cl)c(Cl)c2)ccc1NC(=O)c1ccco1 | 95% |
| Clc1ccccc1-c1nnc(-c2ccccc2CNc2ccc(Br)cc2)o1 | 91% |
| CCOc1cc(S(=O)(=O)NC2CC2)c(OCC)cc1-n1cnnn1 | 102% |
| CSc1ccc(CCNC(=O)c2ccc3c(c2)c(C)c(C)n3Cc2ccc(F)cc2)cc1 | 70% |
| CCc1cc(=O)[nH]c(SCc2nc(-c3ccc(C(F)(F)F)cc3)no2)n1 | 0% (active) |
| Cc1cc(C(=O)NCc2ccccc2C)c2c(C)nn(-c3cccc(F)c3)c2n1 | 76% |
| Fc1ccc(Nc2c3c(nc4ccccc24)CCC3)cc1 | 70% |
| CCCOc1ccc(C2c3c(-c4ccccc4O)n[nH]c3C(=O)N2Cc2cccnc2)cc1 (centres undefined) | 3% (active) |
| O=C(Nc1cc(Cl)ccc1Cl)c1cc(S(=O)(=O)NCCc2ccccc2)ccc1F | 133% |
| COc1cccc(C(=O)N2c3cc(C)ccc3C(C)(c3ccccc3)CC2(C)C)c1 (centres undefined) | 1% (active) |
| COC(=O)c1cc2sc(C)cc2n1Cc1ccc(Br)cc1F | 76% |
| O=C(NCCc1ccc(Cl)cc1)c1cc2c(s1)-c1ccccc1OC2 | 105% |
| Cc1ccc(S(=O)(=O)N(CC(=O)N2CCC(C(N)=O)CC2)c2ccccc2F)cc1 | 98% |
| Cc1ccc(Cl)cc1NC(=O)COCc1cc(-c2ccco2)on1 | 77% |
| O=C(Nn1c(Cc2ccccc2)nc2ccccc2c1=O)c1ccco1 | 107% |
| CN(C(=O)c1c[nH]c2ccc(S(=O)(=O)Nc3cccc(C(F)(F)F)c3)cc2c1=O)C1CCCCC1 | 71% |
| COc1cccc(NC(=O)C2CCC(CNS(=O)(=O)c3ccc4c(c3)CC(C)N4C(C)=O)CC2)c1 (centres undefined) | 95% |
| COc1cccc(CNC(=O)Cn2c(SCC(=O)Nc3ccc(C)c(C)c3)nc3ccccc32)c1 | 76% |

| Structure (SMILES) | survival |
| --- | --- |
| Cc1ccc(-c2nc(CS(=O)(=O)CC(=O)N3CCN(c4cccc(C)c4C)CC3)c(C)o2)cc1 | 129% |
| O=C(CCn1c(=O)c2ccccc2n(Cc2cccc(Cl)c2)c1=O)NCCc1ccccc1 | 74% |
| c1ccc(C(c2nnnn2C2CCCC2)N2CCN(c3ccccc3)CC2)cc1 (centres undefined) | 108% |
| CS(=O)(=O)CCC(C(=O)Nc1cccc(C(F)(F)F)c1)N1Cc2ccccc2C1=O (centres undefined) | -1% (active) |
| COc1ccc(-c2cc(C(=O)Oc3ccc(Br)cc3)c3ccccc3n2)cc1 | 63% |
| O=C(CN1C(=O)COc2ccc(S(=O)(=O)N3CCCCCC3)cc21)NCCc1ccccc1 | 92% |
| CCCCOC(=O)CSc1nnc(-c2ccc(C)cc2)o1 | 8% (active) |
| CCOc1ccc(CCNC(=O)c2cnc3c(-c4ccccc4)c(C)nn3c2C)cc1OCC | -3% (active) |
| Cc1c(-c2cccc(NC(=O)Nc3ccc(Cl)cc3)c2)nc2ncccn12 | -4% (active) |
| Cc1ccc(C)c(N2CCN(c3nc4ccccc4c(=O)n3-c3ccc(Cl)cc3)CC2)c1 | 78% |
| Fc1ccc(C(Nc2ccccc2Cl)c2nnc(-c3ccccc3Cl)o2)cc1 (centres undefined) | 89% |
| CCOc1ccc(S(=O)(=O)Nc2ccc3oc4c(c3c2)CC(C)CC4)cc1 (centres undefined) | 60% |
| Cc1ccc(NS(=O)(=O)c2c(C(=O)N3CCC(C)CC3)c(C)n(C)c2C)cc1Cl | 131% |
| Cc1ccc(OCC(=O)Nc2nnc(S(=O)(=O)N3CCc4ccccc43)s2)cc1 | 24% |
| Cc1ccc(-n2ncc3c(NCC(C)C)ncnc32)c(C)c1 | 10% (active) |
| COc1ccc(C)cc1S(=O)(=O)Nc1cccc(-c2ccc(N3CCCC3)nn2)c1 | 77% |
| Cc1cccc(-n2cnc3cc(C(=O)NCc4ccccc4Cl)ccc32)c1 | 68% |
| COc1ccc(C(CC(=O)Nc2cc(Cl)c(OC)cc2OC)N2Cc3ccccc3C2=O)cc1 (centres undefined) | -3% (active) |
| Cc1ccc(-c2nc(N3CCN(c4ccccc4Cl)CC3)c3ccccc3n2)cc1 | 62% |
| Cc1ccc(Nc2c3c(nc4nncn24)CCC3)cc1C | 76% |
| CC(C)(C)OC(=O)N1CCC(c2c(C(=O)NCc3ccc4c(c3)OCO4)cnn2-c2ccccc2Cl)CC1 | 75% |
| CCN(Cc1ccccc1)Cc1c(O)ccc2c(=O)c(-c3ccccc3Cl)coc12 | 73% |
